Results from PubChem BioAssay AID2661 (Broad Institute, 2010).
Among all 320,000 compounds or so, about 240 (0.075%) were called active.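 The calls were made as follows: active = inhibition at or above 25%, using the most active replicate where run in duplicate; inactive = inhibition below 25%.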 For the sample, actives were picked, then their nearest neighbours and some compounds at random.

Target: Serine/threonine-protein kinase 33 (Homo sapiens) (UniProt Q9BYT3)
Assay: STK33 phosphorylation of MBP blockers – biochemical, ADP-Glo luminescence, homogeneous, cell-free, primary screen (AID 2661)
Conditions: purified STK33, MBP phosphorylation, at 10 µM, hits give high values

Chain of Serine/threonine-protein kinase 33 (Homo sapiens) (Q9BYT3 whole entry, looked up): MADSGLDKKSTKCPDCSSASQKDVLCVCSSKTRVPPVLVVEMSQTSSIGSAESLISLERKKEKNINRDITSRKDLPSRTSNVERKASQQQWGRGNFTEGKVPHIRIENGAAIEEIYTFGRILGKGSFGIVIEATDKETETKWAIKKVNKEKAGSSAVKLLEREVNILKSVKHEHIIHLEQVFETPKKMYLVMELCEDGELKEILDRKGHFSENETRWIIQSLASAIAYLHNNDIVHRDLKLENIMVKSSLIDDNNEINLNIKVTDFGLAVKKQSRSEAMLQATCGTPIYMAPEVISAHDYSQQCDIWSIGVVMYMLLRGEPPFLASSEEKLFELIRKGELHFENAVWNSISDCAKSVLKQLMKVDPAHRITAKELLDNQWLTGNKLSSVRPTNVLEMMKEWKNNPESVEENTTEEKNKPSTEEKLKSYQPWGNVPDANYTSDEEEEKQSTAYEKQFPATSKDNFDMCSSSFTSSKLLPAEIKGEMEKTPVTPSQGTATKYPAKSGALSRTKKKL

SMILES	inhibition
O=C(Nc1cccc(S(=O)(=O)NC2=NCCC2)c1)c1ccc(F)cc1F	-1.19% (inactive)
CN(CC(=O)Nc1ccc(C(N)=O)cc1)S(=O)(=O)c1ccc2c(c1)OCCO2	-0.492% (inactive)
O=C(Nc1ccccc1-c1nc2ccccc2[nH]c1=O)c1cccs1	71.9% (active)
CC(C)CC1NC(=O)c2cc(Cl)ccc2-n2c1nc1ccccc1c2=O (stereo not given)	-0.406% (inactive)
Cc1ccc(NC(=O)c2ccc(Cl)nc2)cc1S(=O)(=O)N1CCOCC1	-0.219% (inactive)
COc1cc(/C=N/NC(=O)Cc2ccccc2)cc(OC)c1OC	-2.17% (inactive)
COc1ccc(OC)c(NC(=O)COC(=O)Cc2ccsc2)c1	0.647% (inactive)
COC(=O)c1ccc(CNC(=O)c2ccc(S(=O)(=O)N3CCCCCC3)cc2)cc1	-0.472% (inactive)
Oc1ccc(N=Cc2sc3ccccc3c2Cl)cc1	1.25% (inactive)
Cc1ccc(S(=O)(=O)N2[C@@H](c3cccc4ccccc34)C(C(=O)O)=C[C@H]2C(C)(C)C)cc1	-1.33% (inactive)
CC(C)NC(=O)Nc1cccc2c1O[C@H](CN(C)S(=O)(=O)c1cccs1)[C@@H](C)CN([C@H](C)CO)C2=O	-0.082% (inactive)
Cc1ccsc1C(=O)NCCc1ccco1	-0.976% (inactive)
Cn1c(N)c(C(=O)COC(=O)c2ccc3ccccc3c2)c(=O)n(C)c1=O	-1.35% (inactive)
O=C(COC(=O)c1n[nH]c2ccccc12)Nc1ccccc1Br	-1.11% (inactive)
C=CCC[C@@H](Cc1ccc(F)cc1)C(=O)O[C@H](CNC(=O)[C@H](CC=C)CC(=O)N(CCO)Cc1ccccc1)c1ccccc1	-2.71% (inactive)
CC(Oc1ccc2c(-c3ccccc3)cc(=O)oc2c1)C(=O)NC(Cc1c[nH]c2ccccc12)C(=O)O (stereo not given)	-3% (inactive)
S=C(Nc1cccc(Cl)c1)Nc1ccc2cn[nH]c2c1	27% (active)
N=c1c2c(-c3ccccc3)c(-c3ccccc3)oc2ncn1Cc1ccco1	29.3% (active)
CCOC(=O)COc1cc(OCC(=O)OCC)c2c(=O)cc(-c3ccccc3)oc2c1	-0.944% (inactive)
O=C(CN1C(=O)NC2(CCCCCCC2)C1=O)NCc1ccc(F)cc1	0.305% (inactive)
O=C1NC(Cc2ccc(O)cc2)c2nc3ccc(Cl)cc3c(=O)n2-c2ccccc21 (stereo not given)	-0.58% (inactive)
C=CC[C@@H](CC(=O)N[C@@H](CO)Cc1ccccc1)C(=O)N[C@H](COC(=O)[C@H](CC=C)CC(=O)OC(C)(C)C)Cc1ccccc1	-0.409% (inactive)
COc1ccc(-n2cnc3cc(C(=O)NC4CCCC4)ccc32)cc1	-0.505% (inactive)
Cn1cccc1C(=O)OCC(=O)NCCc1ccccc1	-0.939% (inactive)
N=c1c2c(-c3ccccc3)c(-c3ccccc3)n(Cc3ccccc3)c2ncn1CCCO	-0.27% (inactive)
O=C(Nc1nnc(-c2ccccc2)o1)c1cccc(S(=O)(=O)N2CCOCC2)c1	-0.807% (inactive)
O=C(Cn1cc(C(F)(F)F)ccc1=O)Nc1ccc2c(c1)OCCO2	-0.216% (inactive)
COc1ccc2nc3n(c(=O)c2c1)-c1ccc(Cl)cc1C(=O)NC3Cc1ccccc1 (stereo not given)	0.119% (inactive)

SMILES	inhibition
COc1ccc(OCC(=O)NNC(=O)C2CCC2)cc1	-0.275% (inactive)
O=C1COc2ccc(C(=O)COC(=O)c3ccccc3Cl)cc2N1	-0.902% (inactive)
O=C(CNC(=O)c1n[nH]c2ccccc12)Nc1cc(Cl)ccc1Cl	1.57% (inactive)
CCOC(=O)C1CCN(C(=O)CN2C(=O)NC(C)(c3ccc4cc(OC)ccc4c3)C2=O)CC1 (stereo not given)	-0.656% (inactive)
COc1cc(NC(=O)COC(=O)c2ccc([N+](=O)[O-])s2)cc(OC)c1OC	-0.723% (inactive)
Cc1ccccc1SCC(=O)OCC(=O)N1CC(=O)Nc2ccccc21	-0.869% (inactive)
COc1cc(OC)cc(C(=O)NCC(=O)OCC(=O)NC(C)CCc2ccccc2)c1 (stereo not given)	-0.78% (inactive)
Fc1ccccc1-c1cc2cc3c(cc2cn1)OCO3	1.15% (inactive)
COc1ccc(-c2nc3cnccn3c2NC2CCCCC2)cc1-c1cccc(Cl)c1	0.0525% (inactive)
COc1ccc(C(=O)O)cc1S(=O)(=O)NC1CCN(Cc2ccccc2)CC1	-0.986% (inactive)
CNC[C@@H]1Oc2c(NS(C)(=O)=O)cccc2C(=O)N([C@@H](C)CO)C[C@H]1C	-0.879% (inactive)
CN=C(Nc1cccc(S(=O)(=O)N2CCOCC2)c1)c1ccccc1	-1.05% (inactive)
Cc1ccc2c(c1)NC(=O)[C@@]1(C)[C@@H](c3ccccc3)[C@H]3COc4ccc(Cl)cc4[C@@H]3N1C2=O	-0.222% (inactive)
Cc1noc(C)c1NC(=O)Nc1ccc2c(c1)C(=O)N([C@H](C)CO)C[C@H](C)[C@@H](CN(C)S(=O)(=O)c1cn(C)cn1)O2	-0.91% (inactive)
COc1ccc(C(=O)NC2CC2)cc1OC1CCN(Cc2cnn(C)c2)CC1	0.281% (inactive)
O=[N+]([O-])c1ccc(N=Cc2c(O)ccc3ccccc23)cc1	-0.767% (inactive)
CCN(CC(=O)NCc1ccc(F)cc1)S(=O)(=O)c1ccc(Cl)s1	0.0366% (inactive)
COC(=O)[C@]1(CC(C)C)N[C@H](c2ccc(SC3CCCCC3)cc2)[C@@H]2C(=O)N(C)C(=O)[C@@H]21	-0.318% (inactive)
Cc1occc1C(=O)Nc1cccc(S(=O)(=O)N2CCOCC2)c1	-0.0898% (inactive)
Cc1ccccc1NC(=O)CSC(=O)c1ccccc1	-0.158% (inactive)
O=C(c1ccc(S(=O)(=O)NCc2ccco2)cc1)N1CCN(c2ccccc2)CC1	-0.564% (inactive)
CN(CC(=O)NCCc1ccc(S(N)(=O)=O)cc1)CC(=O)Nc1ccc(F)c(F)c1F	-2.4% (inactive)
COc1ccc(C(=O)C(C)OC(=O)c2cccc(S(=O)(=O)Nc3c(C)n(C)n(-c4ccccc4)c3=O)c2)cc1 (stereo not given)	-0.0798% (inactive)
COc1c(O)cc2oc(-c3ccc(O)c(O)c3)cc(=O)c2c1O	44.2% (active)
Cc1ccc(NC(=O)Cn2cnc3c(OCc4ccccc4)ncnc32)cc1C	-0.221% (inactive)
O=C(Nc1cccc(S(=O)(=O)N2CCOCC2)c1)C12CC3CC(CC(C3)C1)C2	-0.903% (inactive)
CCn1c(/C=C/c2ccc([N+](=O)[O-])o2)nc2ccccc2c1=O	84.6% (active)
